Test systems include T-47D breast; BT-549 breast; MDA-MB-435 melanoma; SW-620 colon; MCF7 breast; HCT-116 colon; HCC-2998 colon; KM12 colon.
Common to all, as to experiment: NCI-60 one-dose screen, 48 h (100 = growth as untreated, 0 = no growth, -100 = all killed)
What all share (conditions): 10 µM unless noted

Among the data in PubChem BioAssay (NCI) are growth values, retold here.

Compounds without any hit were thinned out: in the full panel of roughly 83,000, 20% have a hit.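 48-hour exposure, single concentration, 96-well plates; percent growth endpoint where 0 means no net growth. Active: below 10.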 Values without a mark were called inactive. Calls of active or inactive are those of the source.

As to `Cn1cc(C(=O)c2nc(-c3c[nH]c4ccccc34)no2)c2cc(F)ccc21`, the growth in the experiment on T-47D breast was 37.8%; in the experiment with BT-549 breast, 48%; in the experiment with MDA-MB-435 melanoma, -19.1% (active); in the experiment on SW-620 colon, 23.2%; in the experiment on MCF7 breast, 19.2%; in the experiment with HCT-116 colon, 19.5%. Moreover, the growth in the experiment on HCC-2998 colon was 73.9%; in the experiment with KM12 colon, 26.7%.
As to `O=C(Nc1nc2cc(C(=O)N3CCN(C(c4ccccc4)c4ccccc4)CC3)ccc2o1)c1ccc(NC2CCCCC2)c([N+](=O)[O-])c1`, the growth in the experiment with T-47D breast is 44.3%; in the experiment with BT-549 breast, 83.4%; in the experiment on MDA-MB-435 melanoma, 64.9%; in the experiment with SW-620 colon, 44.3%; in the experiment with MCF7 breast it was 50.2%; in the experiment with HCT-116 colon it was 40.9%. In addition, the growth with HCC-2998 colon is 62.2%; in the experiment on KM12 colon it was 51.4%.
Regarding `O=C1c2c(c3c4ccccc4[nH]c3c3ccc4ccccc4c23)C(=O)N1CCN1CCOCC1`, the growth is 18.6% in the experiment on T-47D breast; 69.8% with BT-549 breast; 58.6% with MDA-MB-435 melanoma; 36.1% in the experiment on SW-620 colon; 16.4% in the experiment with MCF7 breast; 23.4% in the experiment on HCT-116 colon. Further, the growth in the experiment with HCC-2998 colon was 80%; with KM12 colon, 36.4%.
For the compound `CCNCCNc1cc(C2CCCCC2)c(C#N)c2nc3ccccc3n12`, the growth is -19.4% (active) in the experiment on T-47D breast; -19.7% (active) in the experiment with BT-549 breast; -38.6% (active) in the experiment on MDA-MB-435 melanoma; 7.58% (active) in the experiment on SW-620 colon; 14.7% in the experiment with MCF7 breast; -4.22% (active) with HCT-116 colon. Further, the growth with HCC-2998 colon is 13.6%; with KM12 colon, 38.8%.
With `CNC(=O)c1ccccc1Oc1nc(Nc2cc(OC)c(OC)c(OC)c2)ncc1Br`, the growth is 62.2% in the experiment with T-47D breast; 62.7% in the experiment on BT-549 breast; 74.5% with MDA-MB-435 melanoma; 46.7% in the experiment on SW-620 colon; 44.5% with MCF7 breast; 46.5% in the experiment on HCT-116 colon. Further, the growth was 51.6% in the experiment with HCC-2998 colon and 11% in the experiment with KM12 colon.
As to `Nc1c(C(=O)Nc2ccccc2C(F)(F)F)sc2nc3c(cc12)CCC3`, the growth is 67.4% with T-47D breast; 115% with BT-549 breast; 92.8% in the experiment with MDA-MB-435 melanoma; 96% in the experiment with SW-620 colon; 95.8% with MCF7 breast; 107% in the experiment on HCT-116 colon. Besides, the results for the growth in the experiment with HCC-2998 colon and in the experiment with KM12 colon were 94.6% and 113%, respectively.
Take `COc1ccc(C2=C(Br)C(=O)c3nc(C)ccc3C2=O)cc1`: the growth is 72.8% with T-47D breast; 93.4% in the experiment with BT-549 breast; 103% in the experiment with MDA-MB-435 melanoma; 27.2% in the experiment on SW-620 colon; 74.7% with MCF7 breast; 74.1% with HCT-116 colon. For the same compound, the growth in the experiment with HCC-2998 colon was 104%; in the experiment with KM12 colon, 91.9%.
Take `COc1ccc(-c2cc(-c3cc(OC)c(OC)c(OC)c3)c(C#N)c(=O)n2CCCCC(=O)NO)cc1`: the growth in the experiment on T-47D breast was 50.7%; in the experiment with BT-549 breast it was 92.7%; in the experiment on MDA-MB-435 melanoma it was 37.7%; in the experiment on SW-620 colon, 47.9%; in the experiment with MCF7 breast it was 66.5%; in the experiment with HCT-116 colon it was 25.1%. Further, the growth is 87.5% in the experiment on HCC-2998 colon and 73.1% with KM12 colon.
Take `C=CCN=c1sc2c(n1NC(=O)c1cc3ccc1CCc1ccc(cc1)CC3)C(=O)c1ccccc1C2=O`: the growth was -3.21% (active) in the experiment with T-47D breast; -99.1% (active) in the experiment on BT-549 breast; -93.5% (active) in the experiment with MDA-MB-435 melanoma; -59.7% (active) in the experiment with SW-620 colon; -62.8% (active) in the experiment on MCF7 breast; -32.4% (active) in the experiment on HCT-116 colon. The growth is -33.5% (active) with HCC-2998 colon and 6.04% (active) in the experiment on KM12 colon.
`CCN(CC)CC(O)COc1c(Br)c(Br)c(Br)c2c1OC(C)(C)C2` (stereo not drawn): the growth was 69.5% in the experiment on T-47D breast; 95.6% in the experiment on BT-549 breast; 1.3% (active) in the experiment with MDA-MB-435 melanoma; -65.9% (active) in the experiment on SW-620 colon; 73.2% with MCF7 breast; 45.5% with HCT-116 colon. Besides, the growth with HCC-2998 colon was 76%; in the experiment on KM12 colon, 53.8%.
In the case of `Cc1ccc(C(=O)c2ccc(CC(=O)N/N=C/c3ccccc3O)n2C)cc1`, the growth with T-47D breast is 75.6%; in the experiment on BT-549 breast, 85.1%; in the experiment on MDA-MB-435 melanoma it was 83.2%; in the experiment with SW-620 colon, 89.6%; in the experiment with MCF7 breast it was 81.5%; in the experiment on HCT-116 colon, 92.1%. The growth is 92.1% in the experiment on HCC-2998 colon and 80.4% with KM12 colon.
With `O=C(COc1ccc(-c2nc3cc(Cl)c(Cl)cc3[nH]2)cc1)N=Nc1c(O)[nH]c2ccc(Cl)cc12`, the growth in the experiment with T-47D breast is 56.8%; in the experiment on BT-549 breast, 76.7%; in the experiment on MDA-MB-435 melanoma, 83.5%; in the experiment on SW-620 colon, 56.1%; with MCF7 breast, 25.6%; in the experiment with HCT-116 colon, 54.4%. Moreover, the growth in the experiment with HCC-2998 colon was 95.1%; in the experiment with KM12 colon, 64.5%.
For the compound `Cc1ccccc1/C=C/C(=O)c1cccc(OCCCCOc2cccc(C(=O)/C=C/c3ccccc3C)c2)c1`, the growth with T-47D breast is 91.4%; in the experiment with BT-549 breast, 111%; in the experiment with MDA-MB-435 melanoma, 95%; in the experiment with SW-620 colon, 94.6%; in the experiment with MCF7 breast, 41.5%; with HCT-116 colon, 41.6%. The growth was 93.4% in the experiment with HCC-2998 colon and 96.7% in the experiment with KM12 colon.
As to `CSc1nc2ccccc2cc1/C=C1/C=C(c2ccccc2)NC1=O`, the growth was 79.9% in the experiment on T-47D breast; 77.4% with BT-549 breast; 3.27% (active) in the experiment on MDA-MB-435 melanoma; 55.4% with SW-620 colon; 49.8% in the experiment with MCF7 breast; 56.8% with HCT-116 colon. Also, the growth in the experiment with HCC-2998 colon was 93.2%; in the experiment with KM12 colon, 59.6%.
As to `C1CN(SSN2CCOCC2)CCO1`, the growth in the experiment with T-47D breast is -24.8% [100 µM] (active); in the experiment on BT-549 breast, -90% [100 µM] (active); with MDA-MB-435 melanoma, 0.278% [100 µM] (active); in the experiment with SW-620 colon, -56.4% [100 µM] (active); with MCF7 breast, 22.1% [100 µM]; with HCT-116 colon, -75.5% [100 µM] (active). Further, the results for the growth in the experiment with HCC-2998 colon and in the experiment on KM12 colon were 90.7% [100 µM] and 2.07% [100 µM] (active), respectively.
For the compound `CC(C)=CCC[C@](C)(O)[C@H]1CC[C@]2(C)[C@@H]1CC[C@@H]1[C@@]3(C)C/C(=C/c4ccco4)C(=O)C(C)(C)[C@@H]3CC[C@]12C`, the growth is 97.8% in the experiment on T-47D breast; 98.1% in the experiment on BT-549 breast; 97.4% in the experiment with MDA-MB-435 melanoma; 99.1% in the experiment on SW-620 colon; 97.2% with MCF7 breast; 97.4% with HCT-116 colon. Also, the growth was 105% in the experiment on HCC-2998 colon and 106% with KM12 colon.
